Assay outcomes from PubChem BioAssay.
HepG2 viability: kills HepG2 cells in TGF-b inhibitor counter-screen | actives 0.76% (n = 410,000) | HepG2 CAGA-GFP viability, ATP luminescence, 18 h | Potency, µM (top dose mostly 46.1 µM), for inactives: top-dose activity change, negative = cytotoxicity, most hits filed as cytotoxic; note: potency is the fitted concentration of half-maximal effect
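CellTiter-Glo luminescence gave cytotoxicity after 18 hours at 37 degrees C. The cells were HepG2 CAGA-GFP in 1% FBS DMEM, stimulated with 500 pg/mL TGF-beta after compound addition. %Activity was normalised to no-cell wells (complete cell-killing) and DMSO (no toxicity), and curves were fitted and classified.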
IL1B secr inh: inhibitors of inflammasome signaling (IL-1 beta secretion); THP-1 LPS/ATP IL-1B secretion, AlphaLISA, 16 h; stronger effect = lower value; activity change, % at 57.5 µM; actives 4.7% (n = 360,000); in the data active = activity change below about -50%; inconclusive = mostly about -30% to -49%; note: % is set by controls: 0 for no effect and ±100 for the full control effect
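Secreted IL-1B measured by AlphaLISA bead assay after 16 h compound exposure of THP-1 cells; compounds (final up to 57.5 uM) added 1 h before LPS (250 ng/mL) and ATP (1.25 mM) stimulation; lower signal means less secretion.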
TDP1 cell noCPT: qHTS for Inhibitors of human tyrosyl-DNA phosphodiesterase 1 (TDP1): qHTS in cells in absence of CPT | DT40 Tdp1-/- hTDP1 cells, no CPT, ATP luminescence, 48 h | Potency, µM (series often up to 46.2 µM), without a hit: at the highest dose activity change, negative = growth inhibition, hits mostly inhibitors | actives 15% (n = 420,000); note: potency is the fitted concentration of half-maximal effect; % is set by controls: 0 for no effect and ±100 for the full control effect; nearly all actives have a fitted effect of over 55% in size
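Seeded 400 DT40-hTDP1 cells/well (vehicle DMSO, no 20 nM CPT); pinned compounds; ≥48 hr at 37 °C; CellTiter-Glo luminescence as viability measure.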
S-ASM inh: human S-ASM enzyme inhibition. P17405. placental ASM, HMU-PC fluorogenic substrate, 60 min. Potency, µM (doses to about 57.5 µM), for inactives: at the highest dose activity change, negative = inhibition, hits mostly inhibitors. actives 0.006% (n = 340,000). AID 504937; note: potency is the fitted concentration of half-maximal effect
Target sequence (P17405 47-631 limits assumed): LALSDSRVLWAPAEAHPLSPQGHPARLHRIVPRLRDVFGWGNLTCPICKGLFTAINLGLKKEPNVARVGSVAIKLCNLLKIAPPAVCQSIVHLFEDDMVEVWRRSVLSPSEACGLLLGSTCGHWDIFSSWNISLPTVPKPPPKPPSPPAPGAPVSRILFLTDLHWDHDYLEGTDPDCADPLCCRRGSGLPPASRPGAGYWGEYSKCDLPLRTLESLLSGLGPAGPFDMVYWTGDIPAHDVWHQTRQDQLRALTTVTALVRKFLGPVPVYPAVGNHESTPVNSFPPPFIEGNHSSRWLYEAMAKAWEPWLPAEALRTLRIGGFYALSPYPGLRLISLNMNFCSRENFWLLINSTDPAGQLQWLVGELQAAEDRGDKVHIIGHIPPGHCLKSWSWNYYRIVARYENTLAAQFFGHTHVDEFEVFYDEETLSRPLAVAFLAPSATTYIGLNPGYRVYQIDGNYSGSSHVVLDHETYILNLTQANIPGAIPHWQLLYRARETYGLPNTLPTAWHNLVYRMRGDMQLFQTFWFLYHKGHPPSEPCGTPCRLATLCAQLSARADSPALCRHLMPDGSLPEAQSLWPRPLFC
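Steps: dispense placental human ASM, pin compound, wait 10 min at room temperature, add HMU-PC0 substrate at 9 uM final, incubate 60 min at 37 °C, add stop solution raising pH to 10, read fluorescence.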
TGFb inhibitor: blocks TGF-b signaling; actives 1.2% (n = 410,000); HepG2 CAGA-GFP TGF-b/SMAD3 reporter, GFP fluorescence, 18 h; TGF-beta stimulated, 500 pg/mL final; Potency, µM (series often up to 46.1 µM), for the others: at the top dose activity, negative = inhibition, hits mostly inhibitors; note: potency is the fitted concentration of half-maximal effect; % is set by controls: 0 for no effect and ±100 for the full control effect; nearly all actives have a fitted effect of over 65% in size
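Per well, imaged GFP fluorescence of HEPG2 CAGA-GFP cells gives the signal; cells get compound, then TGF-beta (500 pg/mL final), 18 h at 37 degrees C; %Activity versus -TGF-beta and +DMSO controls.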
DT40 TDP1 CPT: DT40-hTDP1 cell growth loss with CPT. chicken DT40 Tdp1-/-;hTDP1 cells + 20 nM CPT, ATP luminescence, 48 h. Potency, µM (titrated, usually from 46.2 µM), for the others: at the top dose activity change, negative = growth inhibition, hits mostly inhibitors. actives 12% (n = 420,000); note: potency is the fitted concentration of half-maximal effect; % is set by controls: 0 for no effect and ±100 for the full control effect; nearly all actives have a fitted effect of over 55% in size
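Chicken DT40 Tdp1-/- cells stably complemented with human TDP1 were seeded at 400 cells/well in medium containing 20 nM camptothecin, exposed to pin-transferred compounds, and grown at 37 °C for at least 48 hr. Viability was read as ATP luminescence.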
The depositor's hits bear a star; i = inactive; ? = inconclusive; · = not tested or not shown. Compounds with a hit are over-represented: about 19% of the library has one in this group of screens. Unless noted, calls come from the whole dose curve; as a rule, active = well fitted curve in the direction sought with a large enough effect; inconclusive = small, poorly fitted or top-dose-only effect, or another doubt; inactive = no such curve, though single readings can be large; an effect the other way counts as inactive or inconclusive.

SMILES	HepG2 viability	IL1B secr inh	TDP1 cell noCPT	S-ASM inh	TGFb inhibitor	DT40 TDP1 CPT
CC(C)(C)c1ccc(OCC(=O)NNC(=S)NC(=O)c2ccccc2[N+](=O)[O-])c(Br)c1	-6%	-10	16µM*	-2%	0%	23µM*
CC(C)CN1CCC2(CC1)CCN(C(=O)c1cc(C(F)(F)F)cc(C(F)(F)F)c1)CC2	·	·	-2%	·	·	2%
CC1Sc2ccc(S(=O)(=O)N3CCC(C(=O)NCc4ccco4)CC3)cc2NC1=O (stereo unspecified)	-30%	0	?	0%	-28%	?
O=S1(=O)c2c(F)cccc2OC(COCc2ccccc2)CN1C1CCCC1 (stereo unspecified)	-3%	-6	21µM*	-5%	?	?
Cc1cc(NCCc2ccc(Cl)cc2)n2ncnc2n1	-11%	40	?	1%	2%	-5%
COc1cc2c(cc1OC)C(C)N(C(=O)Nc1ccccc1)CC2 (stereo unspecified)	12%	40	4.1µM*	5%	5%	3.7µM*
O=C1C=C(c2cccc3c2sc2ccccc23)C[C@@H](c2ccc(F)cc2)C1	-8%	-26	?	-4%	-3%	?
O=C(Cn1c(-c2cccs2)cc2cc(Cl)ccc21)N1CCN(c2ccccc2)CC1	-25%	·	-28%	·	?	?
COc1ccc(SN=C2C(C)=CC(=O)C=C2C)cc1	-17%	?	9.2µM*	-15%	-5%	?
CC1=Nc2cc(C(=O)NCCN3CCOCC3)ccc2Sc2c(C)ccc(C)c21	-62%	3	13µM*	1%	16µM*	16µM*
Cc1ccc(NC(=O)Nc2ccc(Cl)cc2)c(Br)c1	11%	-21	23µM*	-2%	-20%	?
CCOc1ccc(N(CC(=O)Nc2ccc(C)c(C)c2)S(=O)(=O)c2c(C)noc2C)cc1	-20%	-24	10µM*	-10%	?	9.2µM*
CCc1noc(C)c1C(=O)N(CC)c1nc2c(C)cccc2s1	-2%	3	18µM*	-7%	-6%	?
O=C1NC[C@H](c2ccccc2)OC(=O)[C@H](Cc2ccc(F)cc2)C/C=C\C[C@H]1CC(=O)N(CCO)Cc1ccccc1	-28%	-60*	8.2µM*	-4%	?	10µM*
Cc1cc(C)cc(NC(=S)N2CCN(S(C)(=O)=O)CC2)c1	-38%	i	2%	3%	24%	10%
CCOc1ccc(/C=C2/Sc3ccc(C(=O)NCC4CCCO4)cc3N(C)C2=O)cc1OC (stereo unspecified)	-22%	-9	?	6%	-4%	?
CC1(C)SC(=S)N(NC(=O)Nc2cccc3ccccc23)C1N(O)C(=O)Nc1ccccc1 (stereo unspecified)	-50%	-25	16µM*	-7%	?	?
CCN(c1ccccc1)S(=O)(=O)c1ccc(Cl)c(NC(=O)CN(C)Cc2cccc(F)c2)c1	-10%	0	18µM*	-3%	-11%	16µM*
CC(C)c1ccc(S(=O)(=O)N2CCN(C(=S)NCc3ccco3)CC2)cc1	0%	0	?	-2%	?	15µM*
O=C(NCc1ccc(Cl)cc1)N1CCN(Cc2ccccc2)CC1	4%	-21	?	-4%	-14%	23µM*
CC(=O)Nc1cccc(-c2ccnc3c2CC(C)(C(=O)NC(C)C)O3)c1 (stereo unspecified)	21%	15	-18%	·	21%	?
CCOC(=O)c1cccc(NC(=O)CSc2cc(=O)n(C)c3ccccc23)c1	-37%	·	?	·	?	21µM*
O=C1CN(C(=O)c2ccco2)C(c2ccccc2)c2cc(Cl)ccc2N1 (stereo unspecified)	-11%	11	16µM*	-1%	?	16µM*
CCOc1ccccc1C(=O)N(Cc1ccc(N(C)C)cc1)Cc1ccco1	-37%	·	16µM*	·	·	?
NC(=O)C1CCCN(C(=O)c2ccc(Cl)c(S(=O)(=O)N3CCc4ccccc43)c2)C1 (stereo unspecified)	-75%	14	?	·	-2%	?
SMILES	HepG2 viability	IL1B secr inh	TDP1 cell noCPT	S-ASM inh	TGFb inhibitor	DT40 TDP1 CPT
CCn1cc(S(=O)(=O)c2ccc(C)cc2)[nH]c1=O	12%	-2	19%	-1%	11%	16%
CCOC(=O)c1ccc(NC(=O)CNS(=O)(=O)c2ccccc2)cc1	3%	-5	?	-1%	7%	?
O=C(CN1C(=O)NC2(CCCC2)C1=O)Nc1ccc(F)c([N+](=O)[O-])c1	-40%	-66*	?	3%	-18%	-12%
CC(=O)N1CCCc2cc(S(=O)(=O)N3CCC(C(=O)NC4CCC(C)CC4)CC3)ccc21 (stereo unspecified)	-19%	·	-27%	·	7%	-1%
C=CCC1CCCC(=O)N2CC[C@H](O)C12 (stereo partly specified)	23%	8	-17%	3%	5%	-23%
COC(=O)c1ccc(NC(=S)N2CCN(CCO)CC2)cc1	-8%	-5	2%	7%	-13%	-2%
COc1ccc(C2C(C(N)=O)=C(C)Nc3nc(CCCO)nn32)c(OC)c1 (stereo unspecified)	-13%	·	3%	·	?	-17%
Cc1ccc(Cl)cc1-c1cc(C(=O)Nc2ccc(F)cc2)[nH]n1	-35%	-60*	21µM*	·	?	23µM*
COc1ccc(C(C)=O)cc1CC(=O)Nc1cccc(S(=O)(=O)N2CCOCC2)c1	-11%	33	3%	-4%	-2%	16%
CC(C)n1nnnc1C1c2ccccc2C(=O)N1CCCn1ccnc1 (stereo unspecified)	·	5	1%	·	·	5%
CCCCCC(=O)Cc1cc(O)cc2c1C(=O)Oc1cc(O)c(C(=O)O)c(CCCCC)c1O2	-43%	-3	?	0%	?	?
Cc1ccccc1OCC(=O)N/N=C/c1cn(Cc2ccccc2)c2ccccc12	-31%	30	?	-13%	8.9µM*	-29%
N#CC(C#N)=C(Nc1ccc(F)cc1)SCc1cccc(F)c1	-42%	?	2.6µM*	-3%	?	2.6µM*
COc1ccc(-c2cn(/N=C/c3ccc(Cl)cc3Cl)c(N)n2)cc1	3%	-66*	?	-3%	?	23µM*
COc1ccc(OCC(O)CN2CCCCCC2)cc1 (stereo unspecified)	9%	0	-6%	0%	-6%	-14%
